Assay results reported in PubChem BioAssay (Tox21).
Where “and” joins values, the source holds several entries; their conditions need not be identical. Equal values may be shown once. Records with an inconclusive call do not appear. Where a call stands in place of a potency, no number is given. Some compounds were tested as several samples or in several runs, with calls that do not always agree. Calls of active or inactive are those of the source. Unless noted, the call rests on the fitted dose curve; in most records, active means well fitted curve in the direction sought with a large enough effect in the repeat runs; inconclusive means weak or mixed curves; inactive means no such curve, though single readings can be large; an effect the other way counts as inactive or inconclusive.

Assays:
[1] = target: Thyrotropin receptor (Homo sapiens) (UniProt P16473); experiment: qHTS assay to identify small molecule antagonists of the thyroid stimulating hormone receptor (TSHR) signaling pathway (AID 1259385; calls by dose curve; further: nearly all actives have a fitted effect of over 20% in size; further: potency means the concentration at half of the fitted maximal effect)
In short: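 TSHR-HEK293 cells were plated and held 18 h at 37C/5% CO2, then given compound plus Ro20-1724 and stimulated with TSH at 1.5 ng/mL final. After 30 min at room temperature, cAMP was detected with cAMP-d2/anti-cAMP-cryptate (1 h) by fluorescence.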

[2] = qHTS assay to identify small molecule agonists of the estrogen receptor alpha (ER-alpha) signaling pathway in the presence of an antagonist - cell viability counter screen (AID 1259386);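 further: cells exposed to compounds for 22 h at 37 °C before the viability read; nearly all actives have a fitted effect of over 30% in size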; further: potency means the concentration at half of the fitted maximal effect; on activity change, negative = cytotoxicity: series mostly up to about 92 µM
In short: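 Cell viability in VM7Luc4E2 cells (endogenous full-length ER-alpha) measured by CellTiter-Fluor fluorescence in the same wells as the luciferase screen. Cells pre-cultured 5 days in charcoal-stripped serum, then treated 22 h with compounds at 15 concentrations plus 10.0nM ICI-182,780.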

[3] = target: Progesterone receptor (Homo sapiens) (UniProt P06401); experiment: qHTS assay to identify small molecule agonists of the progesterone receptor (PR) signaling pathway (AID 1346784; calls by dose curve; further: nearly all actives have a fitted effect of over 30% in size)
In short: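 Using charcoal-stripped serum (2%) to limit endogenous steroids, PR-UAS-bla HEK 293T cells received compounds for 16 hr at 37C after 6 hr plating; beta-lactamase FRET fluorescence was recorded following 2 hr substrate loading at room temperature.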

[4] = target: Progesterone receptor (Homo sapiens) (UniProt P06401); experiment: qHTS assay to identify small molecule antagonists of the progesterone receptor (PR) signaling pathway (AID 1346795; active means well fitted inhibition curve with a large enough effect in the signal ratio in the repeat runs, not every such curve was filed as active; the % refers to the signal ratio; further: potency means the concentration at half of the fitted maximal effect)
In short: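 Inhibition of R5020-induced (1 nM final) beta-lactamase reporter signal in PR-UAS-bla HEK293T cells was scored by FRET fluorescence after overnight (16 hr) compound treatment.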

[5] = qHTS assay to identify small molecule antagonists of the progesterone receptor (PR) signaling pathway - cell viability counter screen (AID 1346798); further: nearly all actives have a fitted effect of over 50% in size; further: potency means the concentration at half of the fitted maximal effect; on activity change, negative = cytotoxicity: series mostly up to about 92 µM
In short: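 ATP content as viability readout: CellTiter-Glo luminescence, 30 min room temperature, in PR-UAS-bla HEK293T cells after 16 hr compound/R5020 treatment at 37C and 5% CO2.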

[6] = qHTS assay to identify small molecule agonists of the progesterone receptor (PR) signaling pathway - cell viability counter screen (AID 1346799; calls by dose curve; further: nearly all actives have a fitted effect of over 45% in size; further: potency means the concentration at half of the fitted maximal effect)
In short: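 Cytotoxicity in PR-bla HEK293T cells: 16 h compound, 37C; CellTiter-Glo added post-FRET read; luminescence after 30 min RT.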

[7] = qHTS assay to identify small molecule antagonists of the TGF-beta/Smad signaling pathway - cell viability counter screen (AID 1346824); further: nearly all actives have a fitted effect of over 50% in size
In short: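 SBE-bla HEK 293T cells were plated overnight at 37 C, then given compounds in DMSO plus TGF-beta1 (added as 0.25 ng/mL solution) for 5 hr. After the bla read, CellTiter-Glo was added to the same wells and luminescence read after 30 min at room temperature.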

[8] = qHTS assay to identify small molecule agonists of the TGF-beta/Smad signaling pathway - cell viability counter screen (AID 1346829); further: top concentration of the series differs between compounds; nearly all actives have a fitted effect of over 45% in size
In short: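 Same-well cytotoxicity: CellTiter-Glo added after the 2 hr room-temperature beta-lactamase substrate step, luminescence measured 30 min later; cells had 5 hr of compound at 37 C.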

[9] = qHTS assay to identify small molecule agonists of the TGF-beta/Smad signaling pathway (AID 1346859; active means well fitted activation curve with a large enough effect in the signal ratio in the repeat runs, not every such curve was filed as active; the % refers to the signal ratio; further: series mostly up to about 77 µM)
In short: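 Stable Smad binding element-beta-lactamase HEK 293T cells; 5 hr compound exposure at 37 C under 5% CO2; 2 hr room-temperature substrate step; fluorescence excited at 405 nm, collected at 460 nm and 530 nm.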

[10] = target: Thyrotropin-releasing hormone receptor (Homo sapiens) (UniProt P34981); experiment: qHTS assay to identify small molecule antagonists of the thyrotropin-releasing hormone receptor (TRHR) signaling pathway (AID 1346877; active means well fitted inhibition curve with a large enough effect in the repeat runs, not every such curve was filed as active; further: series mostly up to about 51 µM)
In short: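 TRHR-expressing HEK293 cells loaded with calcium dye for 2 h at 37 C; compounds pre-incubated 5 min at room temperature before TRH challenge at 1 nM final. Intracellular calcium fluorescence read kinetically for 3 min; 15 concentrations in triplicate.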

Thyrotropin-releasing hormone receptor (Homo sapiens), sequence (P34981 whole entry, looked up): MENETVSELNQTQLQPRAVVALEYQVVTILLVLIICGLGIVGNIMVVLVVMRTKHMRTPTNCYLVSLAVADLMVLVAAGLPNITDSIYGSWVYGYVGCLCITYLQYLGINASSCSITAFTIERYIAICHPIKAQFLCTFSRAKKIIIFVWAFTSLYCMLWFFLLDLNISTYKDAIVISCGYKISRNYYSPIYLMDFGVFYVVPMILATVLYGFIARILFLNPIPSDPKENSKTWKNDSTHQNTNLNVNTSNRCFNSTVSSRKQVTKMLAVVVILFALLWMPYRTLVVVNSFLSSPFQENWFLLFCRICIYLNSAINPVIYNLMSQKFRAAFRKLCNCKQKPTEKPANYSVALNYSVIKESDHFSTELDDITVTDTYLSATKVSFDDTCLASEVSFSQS
Progesterone receptor (Homo sapiens), sequence (P06401 whole entry, looked up): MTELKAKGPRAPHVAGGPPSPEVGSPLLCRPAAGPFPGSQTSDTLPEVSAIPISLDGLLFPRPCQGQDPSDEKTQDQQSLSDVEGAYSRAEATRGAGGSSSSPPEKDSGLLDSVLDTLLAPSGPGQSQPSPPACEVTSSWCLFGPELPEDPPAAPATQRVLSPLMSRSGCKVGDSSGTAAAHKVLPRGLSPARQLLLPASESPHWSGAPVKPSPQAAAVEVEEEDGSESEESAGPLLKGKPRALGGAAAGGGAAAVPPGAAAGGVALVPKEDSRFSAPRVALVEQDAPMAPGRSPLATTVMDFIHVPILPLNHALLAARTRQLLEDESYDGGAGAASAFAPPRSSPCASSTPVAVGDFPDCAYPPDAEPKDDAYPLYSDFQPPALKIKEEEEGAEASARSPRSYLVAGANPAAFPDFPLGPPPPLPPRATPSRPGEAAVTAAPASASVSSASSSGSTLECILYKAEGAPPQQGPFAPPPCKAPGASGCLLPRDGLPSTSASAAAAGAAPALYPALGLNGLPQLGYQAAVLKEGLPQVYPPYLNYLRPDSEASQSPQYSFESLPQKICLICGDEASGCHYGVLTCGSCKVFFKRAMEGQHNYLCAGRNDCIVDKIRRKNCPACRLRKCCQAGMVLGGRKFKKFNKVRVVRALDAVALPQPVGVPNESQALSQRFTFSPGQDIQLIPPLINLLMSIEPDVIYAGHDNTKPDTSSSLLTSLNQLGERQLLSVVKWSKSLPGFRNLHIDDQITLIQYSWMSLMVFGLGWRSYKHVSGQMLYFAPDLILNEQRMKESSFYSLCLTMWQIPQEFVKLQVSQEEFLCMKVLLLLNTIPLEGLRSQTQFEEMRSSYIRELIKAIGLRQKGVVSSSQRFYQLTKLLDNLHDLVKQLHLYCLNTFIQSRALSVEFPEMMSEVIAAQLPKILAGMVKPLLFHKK
Thyrotropin receptor (Homo sapiens), sequence (P16473 whole entry, looked up): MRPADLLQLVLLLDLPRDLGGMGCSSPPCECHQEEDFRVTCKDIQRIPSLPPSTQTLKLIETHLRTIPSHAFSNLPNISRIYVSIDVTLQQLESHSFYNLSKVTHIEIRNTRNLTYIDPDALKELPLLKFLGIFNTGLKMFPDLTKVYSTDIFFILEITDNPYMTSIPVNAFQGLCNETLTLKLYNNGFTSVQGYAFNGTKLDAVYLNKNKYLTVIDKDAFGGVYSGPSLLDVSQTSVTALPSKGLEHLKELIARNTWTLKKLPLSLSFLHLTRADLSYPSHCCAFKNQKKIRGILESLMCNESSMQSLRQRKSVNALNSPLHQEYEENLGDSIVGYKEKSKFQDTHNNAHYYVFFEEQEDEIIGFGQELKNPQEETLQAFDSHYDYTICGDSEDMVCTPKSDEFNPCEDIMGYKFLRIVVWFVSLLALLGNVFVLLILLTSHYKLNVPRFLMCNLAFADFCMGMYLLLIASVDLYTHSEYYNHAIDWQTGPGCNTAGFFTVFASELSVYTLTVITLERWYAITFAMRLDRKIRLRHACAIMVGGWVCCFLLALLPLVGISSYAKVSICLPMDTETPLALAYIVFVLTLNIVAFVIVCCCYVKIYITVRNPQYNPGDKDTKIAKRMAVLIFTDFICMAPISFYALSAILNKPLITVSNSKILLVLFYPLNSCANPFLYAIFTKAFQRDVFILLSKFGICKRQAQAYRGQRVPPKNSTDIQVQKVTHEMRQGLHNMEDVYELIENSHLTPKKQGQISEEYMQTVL

Row | Structure (SMILES) | Potency [1] | Potency [2] | Potency [3] | Potency [4] | Potency [5] | Potency [6] | Potency [7] | Potency [8] | outcome [9] | Potency [10] | activation [3] | activity change, negative = cytotoxicity [5]
1 | CCCCC(CC)COP(=O)(OCC(CC)CCCC)OCC(CC)CCCC (centres undefined) | inactive | inactive | inactive | inactive | inactive | inactive | inactive | inactive | inactive | inactive | – | –
2 | O=P(O)(O)O | inactive | inactive | inactive | inactive | inactive | inactive | inactive | inactive | inactive | inactive | – | –
3 | OC[C@H]1O[C@@H]2O[C@H]3[C@H](O)[C@@H](O)[C@@H](O[C@H]4[C@H](O)[C@@H](O)[C@@H](O[C@H]5[C@H](O)[C@@H](O)[C@@H](O[C@H]6[C@H](O)[C@@H](O)[C@@H](O[C@H]7[C@H](O)[C@@H](O)[C@@H](O[C@H]8[C@H](O)[C@@H](O)[C@@H](O[C@H]1[C@H](O)[C@H]2O)O[C@@H]8CO)O[C@@H]7CO)O[C@@H]6CO)O[C@@H]5CO)O[C@@H]4CO)O[C@@H]3CO | inactive | inactive | inactive | inactive | inactive | 24.4 µM (active) and inactive | inactive | – | inactive | inactive | – | –
4 | CCCCOCCOCCO | inactive | inactive | inactive | inactive | inactive | inactive | inactive | inactive | inactive | – | – | –
5 | O=C1OC2(c3cc(Br)c(O)c(Br)c3Oc3c2cc(Br)c(O)c3Br)c2c(Cl)c(Cl)c(Cl)c(Cl)c21 | inactive | 24.4 µM (active) and 13.2 µM (active) | inactive | inactive | inactive | inactive | inactive | inactive | inactive | inactive | – | –
6 | CN(C)C(=N)N=C(N)N | inactive | inactive | inactive | inactive | inactive | inactive | inactive | – | inactive | inactive | – | –
7 | c1ccc2c(c1)Oc1ccccc1S2 | inactive | inactive | inactive | inactive | inactive | inactive | inactive | – | inactive | inactive | – | –
8 | CCCC(=O)O | inactive | inactive | inactive | inactive | inactive | inactive | inactive | inactive | inactive | inactive | – | –
9 | O=C(c1ccccc1)c1ccccc1O | inactive | inactive | inactive | inactive | inactive | inactive | inactive | inactive | inactive | inactive | – | –
10 | c1ccc(Nc2ccccc2)cc1 | inactive | inactive | inactive | 48.5 µM (active) and inactive | inactive | inactive | inactive | – | inactive | – | – | –
11 | Cc1ccc(C)c(O)c1C | inactive | inactive | inactive | inactive | inactive | inactive | inactive | inactive | inactive | inactive | – | –
12 | COc1ccc(OC)c(C(O)CNC(=O)CN)c1 (centres undefined) | inactive | inactive | inactive | inactive | inactive | inactive | inactive | – | inactive | – | – | –
13 | CCCCCCCCCC(=O)OC | inactive | inactive | inactive | inactive | inactive | inactive | inactive | inactive | inactive | inactive | – | –
14 | Cn1cnc([N+](=O)[O-])c1Sc1ncnc2nc[nH]c12 | inactive | inactive | inactive | inactive | inactive | 3.83 µM (active) and inactive | inactive | inactive | inactive | inactive | – | –
15 | C[Si](C)(C)O[Si](C)(C)C | inactive | inactive | inactive | inactive | inactive | inactive | inactive | inactive | inactive | inactive | – | –
16 | Nc1ccc(S(=O)(=O)Nc2cnc3ccccc3n2)cc1 | inactive | inactive | inactive | inactive | inactive | inactive | inactive | – | inactive | – | – | –
17 | CCOCCOCCO | inactive | inactive | inactive | inactive | inactive | inactive | inactive | inactive | inactive | inactive | – | –
18 | Oc1ccc(O)cc1 | inactive | inactive | inactive | inactive | inactive | inactive | inactive | inactive | inactive | inactive | – | –
19 | COC(C)COC(C)COC(C)CO (centres undefined) | inactive | inactive | inactive | inactive | inactive | inactive | inactive | – | inactive | inactive | – | –
20 | CC(C)=CCCC(C)CCO (centres undefined) | inactive | inactive | inactive | inactive | inactive | inactive | inactive | – | inactive | inactive | – | –
21 | Cc1cccc(C(=O)O)c1 | inactive | inactive | inactive | inactive | inactive | inactive | inactive | – | inactive | – | – | –
22 | O=C(Nc1ccc([N+](=O)[O-])cc1Cl)c1cc(Cl)ccc1O | inactive | 1.37 µM (active) and 1.3 µM (active) | – | 30.6 µM (active) | 30.6 µM (active) | – | – | – | – | – | 2.96% [at 19 µM] (inactive) | -2.12% [at 18.9 µM] (inactive)
23 | CN(C)CCN(Cc1cccs1)c1ccccn1 | inactive | inactive | inactive | inactive | inactive | inactive | inactive | – | inactive | – | – | –

Row | Structure (SMILES) | Potency [1] | Potency [2] | Potency [3] | Potency [4] | Potency [5] | Potency [6] | Potency [7] | Potency [8] | outcome [9] | Potency [10] | activation [3] | activity change, negative = cytotoxicity [5]
24 | C/C=C/C(=O)O | inactive | inactive | inactive | inactive | inactive | inactive | inactive | inactive | inactive | inactive | – | –
25 | CC1=CC2C3CC(C=C3C)C2C1 (centres undefined) | inactive | inactive | inactive | inactive | inactive | inactive | inactive | inactive | inactive | – | – | –
26 | C=C(C)C(=O)OCCOC(=O)C(=C)C | inactive | inactive | inactive | inactive | inactive | inactive | inactive | inactive | inactive | inactive | – | –
27 | CCCCCCCCCCCO | inactive | inactive | inactive | inactive | inactive | inactive | inactive | inactive | inactive | – | – | –
28 | c1cc(-c2ccncc2)ccn1 | inactive | inactive | inactive | inactive | inactive | inactive | inactive | inactive | inactive | inactive | – | –
29 | CC(CCC(=O)O)(c1ccc(O)cc1)c1ccc(O)cc1 | inactive | inactive | inactive | inactive | inactive | inactive | inactive | – | inactive | inactive | – | –
30 | CCCCC/C=C/C=C/C=O | inactive | inactive | inactive | inactive | inactive | inactive | inactive | inactive | inactive | inactive | – | –
31 | CC(=O)c1ccccn1 | inactive | inactive | inactive | inactive | inactive | inactive | inactive | – | inactive | inactive | – | –
32 | Cc1ccc2c(n1)Oc1ccc(C(C)C(=O)OCC(=O)N(C)C)cc1C2 (centres undefined) | inactive | inactive | inactive | inactive | inactive | inactive | inactive | – | inactive | inactive | – | –
33 | c1ccncc1 | inactive | inactive | inactive | inactive | inactive | inactive | inactive | inactive | inactive | inactive | – | –
34 | Clc1nc(Cl)c(Cl)c(Cl)c1Cl | inactive | inactive | inactive | inactive | inactive | inactive | inactive | inactive | inactive | – | – | –
35 | CC(=O)CC/C=C(\C)CCC=C(C)C | inactive | inactive | inactive | inactive | inactive | inactive | inactive | – | inactive | inactive | – | –
36 | O=C(OCc1ccccc1)c1ccccc1O | inactive | inactive | inactive | inactive | inactive | inactive | inactive | inactive | inactive | inactive | – | –
37 | COc1c(Cl)c(Cl)c(Cl)c(Cl)c1Cl | inactive | inactive | inactive | inactive | inactive | inactive | inactive | inactive | inactive | inactive | – | –
38 | CCC(C)OC(=O)c1ccc(O)cc1 (centres undefined) | inactive | inactive | inactive | 48.9 µM (active) and 54.5 µM (active) | inactive | inactive | inactive | inactive | inactive | inactive | – | –
39 | C=CC(C)(CCC=C(C)C)OC(C)=O (centres undefined) | inactive | inactive | inactive | inactive | inactive | inactive | inactive | inactive | inactive | inactive | – | –
40 | O=S(=O)(O)c1ccc(O)cc1 | – | inactive | inactive | inactive | inactive | inactive | inactive | inactive | inactive | – | – | –
41 | CN1C(C(=O)Nc2ccccn2)=C(O)c2ccccc2S1(=O)=O | – | inactive | inactive | inactive | inactive | inactive | inactive | inactive | inactive | inactive | – | –
42 | O=C(Nc1ccc(Cl)cc1)Nc1ccc(Cl)c(Cl)c1 | 61.1 µM (active) | inactive and 33.5 µM (active) | inactive | – | – | – | inactive | inactive | inactive | – | – | –
43 | CCCc1c(OCCCCc2nn[nH]n2)ccc(C(C)=O)c1O | inactive | inactive | inactive | – | inactive | inactive | inactive | inactive | – | inactive | – | –
44 | O=C=Nc1ccc(Cc2ccc(N=C=O)cc2)cc1 | inactive | inactive | inactive | – | inactive | inactive | inactive | inactive | inactive | – | – | –
45 | Nc1ccc(Cl)cc1Cl | – | inactive | inactive | inactive | inactive | inactive | inactive | inactive | inactive | – | – | –
46 | O=C(COc1ccc(Cl)cc1)N1CCN(Cc2ccc3c(c2)OCO3)CC1 | inactive | inactive | inactive | 54.5 µM (active) | inactive | – | inactive | inactive | inactive | inactive | – | –
